E coli Lon inh – inhibitors of E. coli Lon protease | purified E. coli Lon protease, fluorescence polarization | inhibition, % at 7.94 µM | 360,000 tested, 0.42% active | AID 602123; in the data active = inhibition above about 13%, passing the limit was not always enough;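 also: 0% = enzyme with probe and DMSO and 100% = no enzyme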
Target sequence (P0A9M0 whole entry, looked up): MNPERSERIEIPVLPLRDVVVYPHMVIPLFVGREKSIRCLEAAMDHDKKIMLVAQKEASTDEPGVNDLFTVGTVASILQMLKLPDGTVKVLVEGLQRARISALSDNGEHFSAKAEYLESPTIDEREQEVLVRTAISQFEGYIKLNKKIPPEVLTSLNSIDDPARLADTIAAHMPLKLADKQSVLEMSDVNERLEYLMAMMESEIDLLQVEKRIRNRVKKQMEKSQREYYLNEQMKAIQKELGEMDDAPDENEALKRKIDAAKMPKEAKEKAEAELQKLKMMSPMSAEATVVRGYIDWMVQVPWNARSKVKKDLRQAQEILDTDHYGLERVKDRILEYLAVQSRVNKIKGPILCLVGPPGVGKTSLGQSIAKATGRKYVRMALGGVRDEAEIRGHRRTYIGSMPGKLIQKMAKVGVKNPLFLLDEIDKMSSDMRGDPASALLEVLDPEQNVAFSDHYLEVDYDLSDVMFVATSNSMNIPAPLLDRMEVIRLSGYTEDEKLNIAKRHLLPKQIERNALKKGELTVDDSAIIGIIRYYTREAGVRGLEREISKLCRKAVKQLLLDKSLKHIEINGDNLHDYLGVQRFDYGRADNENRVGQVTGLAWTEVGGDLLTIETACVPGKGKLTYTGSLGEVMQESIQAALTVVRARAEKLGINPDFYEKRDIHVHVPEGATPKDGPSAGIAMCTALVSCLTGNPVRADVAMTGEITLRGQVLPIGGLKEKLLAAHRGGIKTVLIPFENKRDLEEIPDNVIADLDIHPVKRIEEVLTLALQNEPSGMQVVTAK
LANA DNA inh – inhibitors of KSHV LANA C-terminal domain DNA binding. inhibition, % at 9 µM. AID 504423. 340,000 tested, 0.078% active. MBP-C-LANA/FAM-LBS DNA binding, fluorescence polarization;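 active = highest replicate inhibition at or above 60% at 9 µM, even if other replicates fall short; inactive = all replicates below 60% inhibition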;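 also: 0% = neutral control wells and 100% = 4 µM acridine orange control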
BCLXL inh – blocks human Bcl-xL binding to Bim BH3 peptide | Q07817 | GST-Bcl-xL / FITC-Bim BH3 peptide fluorescence polarization | inhibition, % at 10.9 µM | 320,000 tested, 0.7% active | AID 2129;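 active = inhibition above the mean of all tested compounds plus 3 SD, cutoff set per campaign, cut at about 30% in these data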;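 also: 0% = DMSO wells and 100% = unlabeled Bim-BH3 peptide competitor; inhibitors lower millipolarization by displacing the labeled peptide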
MEX-5 binding – C. elegans MEX-5 TCR-2 RNA binding activity; 300,000 tested, 0.38% active; Q9XUB2; MEX-5/FITC-TCR2 RNA binding, fluorescence polarization; stronger effect = lower value; activity score (negative = inhibition of binding), % at 10 µM;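 active = inhibition past about -25% in most replicates, and total fluorescence under double the plate's negative control median, limit read from the data; inconclusive = replicates evenly split on the limit, or fluorescence at least double controls; inactive = too little inhibition in most replicates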;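 also: 0% = DMSO and -100% = 5 µM competing unlabeled TCR2 RNA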
GLD-1 RNA inh – GLD-1-TGE RNA interaction inhibition (C. elegans) | inhibition, % at 5.96 µM | 320,000 tested, 0.44% active | purified GLD-1 + fluorescein TGE RNA, fluorescence polarization | AID 2280 | Q17339;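 active = percent inhibition above a per-plate cutoff, the plate mean of test compounds plus 3 SD, cut at about 30% in these data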;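 also: 0% = DMSO wells with GLD-1 and probe and 100% = wells lacking GLD-1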
Keap1-Nrf2 PPI – inhibitors of human Keap1-Nrf2 protein-protein interaction; inhibition, % at 9.4 µM; 340,000 tested, 0.15% active; AID 504523; Keap1 Kelch-Nrf2 peptide fluorescence polarization, 1536-well; Q14145; in the data active = inhibition above about 12%; inconclusive = no clear call, values can overlap the other calls; inactive = below about 7.3%;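 also: human Keap1 Kelch domain with fluorescein labeled Nrf2 9mer peptide probe; 0% = neutral control wells and 100% = peptide positive control; higher means more block of Keap1 binding to Nrf2 peptide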
The depositor's hits bear a star; ? = inconclusive; · = no result shown; + = active, no number. This is a sample that favours compounds with a hit; in the whole collection about 1.2% have one here.

SMILES	E coli Lon inh	LANA DNA inh	BCLXL inh	MEX-5 binding	GLD-1 RNA inh	Keap1-Nrf2 PPI
C/C(=N\NC(=O)c1nnn(-c2nonc2N)c1-c1cccs1)c1cccc(O)c1	12	0	1	-63*	3	-2
Cc1ccc(C2=C(O)C(=O)C(c3ccc(C)cc3)=C(O)C2=O)cc1	-8	2	·	·	·	3
COc1cc(C=C2C(=O)c3ccccc3C2=O)cc(OC)c1OC	-9	-4	11	-54*	2	-1
N=c1c(S(=O)(=O)c2ccc(Br)cc2)cc2c(=O)n3ccccc3nc2n1C1CCCCC1	-8	4	2	-45*	-1	-1
CN(C)Cc1c(O)ccc2cc(-c3nc4ccccc4n3C)c(=O)oc12	-19	13	52*	-3	22	3
C[n+]1c2cc(N)ccc2cc2ccc(N)cc21	-10	195*	·	·	·	+
CC(C(=O)Nc1cccnc1)N1C(=O)C2C3C=CC(C3)C2C1=O (stereo not given)	-1	1	89*	0	-4	-1
CC1(OC(=O)c2cccs2)C(=O)C=C2C=C3CCCN3C=C2C1=O (stereo not given)	2	5	24	-27*	11	1
COC(=O)[C@@]1(Cc2ccc(OC)cc2)[C@H]2c3cc(C(=O)N4CCCC4)n(Cc4ccccc4)c3C[C@H]2CN1C(=O)c1ccccc1	11	·	·	·	·	·
CN=C1S/C(=C\c2ccc(N3CCCC3)c(F)c2)C(=O)N1C	-15	7	-7	-59*	-74	6
CC(C)(C(=O)N1CCC1(C)C(=O)NS(=O)(=O)c1cccc(Cl)c1)c1ccccc1 (stereo not given)	-1	·	·	·	·	·
CC(=O)Nc1cccc(-c2ccnc3c2CC(C)(C(=O)NCCC(F)(F)F)O3)c1 (stereo not given)	-10	·	·	·	·	·
CCCOc1ccc(/C=c2\sc3nc(-c4ccco4)nn3c2=O)cc1OCC	-11	4	3	-67*	3	-6
O=C(c1ccc(Cl)c(S(=O)(=O)N2CCCCC2)c1)N1CCCCC1	-11	0	3	0	2	2
Cn1c2ccccc2c2cc(/C=N/NC(=O)c3cc(O)ccc3O)ccc21	5	-2	32*	1	8	3
CCOC(=O)c1cc2c(=O)n3ccccc3nc2n(C(C)C)c1=NC(=O)c1ccncc1	-6	0	5	-32*	9	-4
CC(=O)Nc1ccc(O)c(-c2nc3ccccc3s2)c1	-16	1	5	0	5	-1
CC1(C(=O)NC2CCCCC2)CCC(=O)N1CC(F)(F)F (stereo not given)	2	·	·	·	·	·
Cc1cc(-c2ccc(N=Nc3c(S(=O)(=O)O)cc4cc(S(=O)(=O)O)cc(N)c4c3O)c(C)c2)ccc1N=Nc1c(S(=O)(=O)O)cc2cc(S(=O)(=O)O)cc(N)c2c1O	·	·	65*	·	22	·
CS/C(=N\S(=O)(=O)c1ccc(N)cc1)NS(=O)(=O)c1cccs1	-4	113*	-1	2	9	7
CC(=O)OCCn1c(C)[n+](CCOC(C)=O)c2cc(Cl)c(Cl)cc21	-2	1	-16	2	1	-7
Cc1cc(C)c(Nc2cc(S(=O)(=O)O)c(N)c3c2C(=O)c2ccccc2C3=O)c(C)c1	-1	10	31*	·	11	4
O=C1NC(c2ccco2)Nc2sc3c(c21)CCN(Cc1ccccc1)C3 (stereo not given)	-12	8	27	·	4	-8
COc1ccc(C(=O)c2sc3nc(C)cc(-c4cccs4)c3c2N)cc1	-74	4	·	-44*	·	-2
CC(C)OC(=O)C[N+](C)(C)CCN1C(=O)C2C(c3ccccc3)C=CC(c3ccccc3)C2C1=O (stereo not given)	1	1	0	-3	55*	-4
SMILES	E coli Lon inh	LANA DNA inh	BCLXL inh	MEX-5 binding	GLD-1 RNA inh	Keap1-Nrf2 PPI
COc1cc(C2C=C(c3cccs3)Nc3ncnn32)cc(OC)c1OC (stereo not given)	+	121*	·	·	·	88*
CCN(CC)S(=O)(=O)c1cc(C(=O)Nc2cc(C)on2)c(Cl)cc1Cl	3	-1	5	1	4	1
O=C(Nc1ccc(Oc2ccccc2)cc1)c1csc([C@H]2C[C@H](O)[C@@H](CO)O2)n1	-4	·	·	·	·	·
Cc1ccc(/C=C/C(=O)O)cc1S(=O)(=O)N1CCCCC1	-8	1	1	-30*	2	-3
COc1ccc(N=Cc2c(O)n(-c3cccc(C)n3)c(=O)c3ccccc23)c(OC)c1	2	4	-3	-69*	-41	1
O=C(OCCN1C(=O)c2cccc3c(N4CCOCC4)ccc(c23)C1=O)c1cccc(Cl)c1	·	·	41*	?	81*	·
CC(=O)N1CCN(C(=O)c2ccc(NS(=O)(=O)c3ccc4[nH]c(=O)[nH]c4c3)cc2)CC1	-12	1	-1	0	-1	2
Cc1cccn2c(=O)c3cc(C#N)c(=NC(=O)c4ccccc4)n(Cc4ccco4)c3nc12	-1	-3	35*	-19	20	-4
O=C1C=CC(=O)C(C2=C3C(=O)N(CCc4ccccc4)CC(=O)N3CCC2)=C1	·	·	20	-47*	6	·
COc1cc2oc(=O)cc(CN3CCCCC3)c2cc1Cl	-9	·	·	·	·	·
O=C(/C=C/[C@H]1O[C@@H](n2ccc(=O)[nH]c2=O)[C@H](O)[C@@H]1O)N[C@@H](Cc1ccccc1)C(=O)O	-9	·	·	·	·	·
CCOC(=O)c1cc(-c2ccccc2)sc1NC(=O)C(C)(C)C	-2	-1	2	-3	6	1
COc1ccc(C(=O)O/N=C(/c2cccs2)C(C)(C)C)cc1	-2	-2	6	3	138*	-3
CCN(CC)c1ccc2cc(-c3nc4ccccc4n3C)c(=O)oc2c1	-173	4	27	-10	-59	-6
O=C1c2ccccc2C(=O)N1Cc1ccco1	-2	0	4	0	-3	1
O=C(O)c1cccc2c1C(=O)c1ccccc1-2	-7	0	4	1	2	0
CC(Cc1ccc(O)c(O)c1)C(C)Cc1ccc(O)c(O)c1 (stereo not given)	·	·	31*	-36*	15	·
O=C(/C=C/c1cccc(Cl)c1)NCc1cccs1	-2	0	6	1	-1	1
COc1ccc(N/C(=C(/C(Cl)=C(Cl)Cl)[N+](=O)[O-])n2nnc3ccccc32)cc1	·	·	39*	-42*	18	·
CC(C)(C)OC(=O)C[C@H]1C/C=C\C[C@H](CC(=O)NCCO)C(=O)N[C@@H](c2ccccc2)COC1=O	10	0	·	·	1	2

Source: PubChem BioAssay (several laboratories)
